Reference: PubChem BioAssay (Tox21)
The source made the active and inactive calls. Entries that show only a call come without a potency. Calls come from the whole dose curve; as a rule, active = well fitted inhibition curve with a large enough effect in the repeat runs (not every such curve was filed as active); inconclusive = weak or mixed curves; inactive = flat fitted curve, though single readings scatter.

target: Thyrotropin-releasing hormone receptor (Homo sapiens) (UniProt P34981); assay: qHTS assay to identify small molecule antagonists of the thyrotropin-releasing hormone receptor (TRHR) signaling pathway (AID 1346877); settings: TRHR-HEK293, TRH-induced calcium fluorescence, antagonist mode; series mostly up to 51.3 µM
Sequence (P34981 whole entry, looked up): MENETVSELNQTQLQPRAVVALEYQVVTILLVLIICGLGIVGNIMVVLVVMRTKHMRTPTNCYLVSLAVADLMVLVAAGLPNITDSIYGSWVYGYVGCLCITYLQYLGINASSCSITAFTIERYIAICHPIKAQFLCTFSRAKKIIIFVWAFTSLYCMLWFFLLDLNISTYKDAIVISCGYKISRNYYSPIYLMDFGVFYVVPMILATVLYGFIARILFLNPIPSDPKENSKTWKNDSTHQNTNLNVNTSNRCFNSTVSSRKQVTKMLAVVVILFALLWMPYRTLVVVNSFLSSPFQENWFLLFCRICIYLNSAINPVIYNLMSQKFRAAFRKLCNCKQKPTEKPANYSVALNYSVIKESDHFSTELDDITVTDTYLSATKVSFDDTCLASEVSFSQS
Source text: National Center for Advancing Translational Sciences [NCATS]
NIH Chemical Genomics Center [NCGC]
U.S. Environmental Protection Agency [EPA]
National Institutes of Environmental Health Sciences [NIEHS]
National Toxicology Program [NTP]
U.S. Food and Drug Administration [FDA]
Thyrotropin-releasing hormone (TRH) receptor (TRHR) is a G-protein-coupled receptor which binds the tripeptide thyrotropin releasing hormone. TRHR is found in the brain and, when bound by TRH, acts (through phospholipase C) to increase intracellular inositol trisphosphate. It plays a crucial role in the anterior pituitary where it controls the synthesis and secretion of thyroid stimulating hormone and prolactin. The TRHR-Hek293 assay is a cell-based assay, and it has the potential to screen G protein-coupled receptors. A compound/drug can either activate (agonist) or suppress (antagonist) GPCRs that can be monitored by levels of intracellular calcium. In this assay, the Tox21 10K compound library was screened to identify potential TRHR antagonists.
Tox21 Assay Protocol Summary:
The TRHR-Hek293 cells were dispensed at 1500cells/4uL/well in 1536-well black-clear bottom plates using a Multidrop dispenser. After the assay plates were incubated at a 37 C/5% CO2 incubator for 18 hours, 4 uL of Dye-Loading Solution was added to each well. The plates were incubated at 37 C for 2 hours. For agonist mode, 23 nL of compounds dissolved in DMSO, positive controls or DMSO only was transferred to the assay plate by a pin tool. The fluorescence intensity in the plates was measured using FDSS 7000EX kinetic plate reader for 3 min at 1 sec intervals. For antagonist mode, 23 nL of compounds dissolved in DMSO, positive controls or DMSO only was transferred to the assay plate by a pin tool. After 5 min incubation at room temperature, 1 uL of TRH was added on the top of the cell/compound mixtures to achieve a final agonist concentration of 1 nM. The fluorescence intensity in the plates was measured using FDSS 7000EX kinetic plate reader for 3 min at 1 sec intervals. Each test compound was measured at 15 concentrations and in triplicates.

| Compound | Potency |
| --- | --- |
| C[N+](C)(C)CCCl | inactive |
| Cc1ccccc1C(=O)Nc1cccc(OC(C)C)c1 | inactive |
| CC(C)(Cl)[N+](=O)[O-] | inactive |
| CCCC(=O)Cl | inactive |
| COC1=CC(=O)O[C@@H](CCc2ccccc2)C1 | inactive |
| CC1(C)[C@H](C=C(Cl)Cl)[C@@H]1C(=O)O[C@@H](C#N)c1cccc(Oc2ccccc2)c1 | inactive |
| CC(=O)[C@H]1CC[C@H]2[C@@H]3CC[C@H]4C[C@](C)(O)CC[C@]4(C)[C@H]3CC[C@]12C | inactive |
| COc1cc(Cl)c(OC)cc1Cl | inactive |
| CCCCCCCCOC(=O)c1ccc(C(=O)OCCCCCCCC)c(C(=O)OCCCCCCCC)c1 | inactive |
| CCCCOC(=O)c1ccccc1C(=O)OCc1ccccc1 | inactive |
| O=C(C(Cl)(Cl)Cl)C(Cl)(Cl)Cl | inactive |
| O=S1(=O)OC(c2cc(Br)c(O)c(Br)c2)(c2cc(Br)c(O)c(Br)c2)c2ccccc21 | inactive |
| O=[N+]([O-])C(Br)(CO)CO | inactive |
| CC1(C)CCC(Cc2ccc(Cl)cc2)C1(O)Cn1cncn1 (stereo not given) | inactive |
| O=C(OC1CCCCC1)c1ccccc1C(=O)OC1CCCCC1 | inactive |
| CCOc1ccc(C(C)(C)COCc2cccc(Oc3ccccc3)c2)cc1 | inactive |
| O=C(CBr)c1ccccc1 | inactive |
| COC(N)=O | inactive |
| Cc1ccc2ccccc2c1 | inactive |
| Clc1ccc(C(OCCN2CCCCC2)c2ccccc2)cc1 (stereo not given) | inactive |

| Compound | Potency |
| --- | --- |
| c1ccc(C2CC2)c(OCC2=NCCN2)c1 | inactive |
| CC(=O)NC1CCSC1=O (stereo not given) | inactive |
| CCOP(=S)(OCC)SCSCC | inactive |
| Cn1sc(Cl)cc1=O | inactive |
| CCCCN(N=O)C(=N)N[N+](=O)[O-] | inactive |
| N#Cc1cc(I)c(O)c(I)c1 | inactive |
| Clc1cc(C(Cl)(Cl)Cl)cnc1Cl | inactive |
| O=C1c2ccccc2C(=O)C1C(=O)C(c1ccccc1)c1ccccc1 | inactive |
| O=Cc1ccc(Cl)cc1Cl | inactive |
| OCCCBr | inactive |
| CO/C=C(/C(=O)OC)c1ccccc1COc1cccc(C(F)(F)F)n1 | inactive |
| CCOP(=S)(OCC)Oc1nc(Cl)c(Cl)cc1Cl | inactive |
| CCC(COC(=O)c1cc(OC)c(OC)c(OC)c1)(c1ccccc1)N(C)C (stereo not given) | inactive |
| c1cc2ccc3cccc4ccc(c1)c2c34 | inactive |
| N#CCc1ccccc1 | inactive |
| CC(C)=CCOc1c2occc2cc2ccc(=O)oc12 | inactive |
| c1ccoc1 | inactive |
| O=C(NC(=O)c1c(F)cccc1F)Nc1ccc(OC(F)(F)C(F)OC(F)(F)F)c(Cl)c1 (stereo not given) | inactive |
| Clc1cccc2ccccc12 | inactive |
| COc1nn(C(=O)NS(=O)(=O)c2ccccc2OC(F)(F)F)c(=O)n1C | inactive |
